Assay outcomes deposited in PubChem by National Center for Advancing Translational Sciences (NCATS).
Shown are actives, neighbours in structure and some others; about 4.6% of the full set was active somewhere.
D1 agonist: Allosteric Agonists of the Human D1 Dopamine Receptor: qHTS | 1% of 360,000 active | activation, % at 2 µM | HEK293 T-REx D1 cells, calcium flux, agonist mode; also: 0% is about no effect
Target sequence (P21728 whole entry, looked up): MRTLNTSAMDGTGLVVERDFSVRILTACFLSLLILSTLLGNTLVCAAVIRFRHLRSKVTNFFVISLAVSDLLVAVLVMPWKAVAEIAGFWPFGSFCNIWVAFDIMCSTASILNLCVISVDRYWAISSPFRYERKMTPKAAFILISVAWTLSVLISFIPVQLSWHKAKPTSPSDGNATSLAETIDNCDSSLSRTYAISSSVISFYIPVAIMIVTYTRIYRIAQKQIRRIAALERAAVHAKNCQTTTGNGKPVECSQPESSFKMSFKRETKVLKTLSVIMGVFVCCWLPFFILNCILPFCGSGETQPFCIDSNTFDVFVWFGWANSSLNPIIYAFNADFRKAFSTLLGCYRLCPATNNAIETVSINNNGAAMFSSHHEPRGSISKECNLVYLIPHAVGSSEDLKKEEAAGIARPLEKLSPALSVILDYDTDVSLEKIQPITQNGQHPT
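Agonism was scored from calcium flux recorded over 180 s (1 read/s) after pintool compound addition, following a 10-cycle baseline. Cells were inducible force-coupled HEK293 TREx D1, plated overnight at 30 C and loaded with no-wash calcium dye.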
TRHR agonist: qHTS for Small Molecule Agonists and Allosteric Enhancers of Human TRH Receptor: Primary Screen for Agonists | Thyrotropin-releasing hormone receptor (Homo sapiens), P34981 | activation, % at 2 µM | TRHR cells, calcium flux fluo-8, FDSS agonist mode | 0.18% of 360,000 active; also: 0% is about no effect
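Agonist-mode FDSS calcium read (Ex 480/Em 530, 1 s cycles) in 1536-well TRHR cells with fluo-8 dye, after 10-cycle baseline and 23 nL compound addition; TRH at EC20 (10 nM final) added afterwards for the enhancer phase.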
D1 antagonist: Antagonist of Human D 1 Dopamine Receptor: qHTS | D(1A) dopamine receptor (Homo sapiens), P21728 | activity change, negative = inhibition, % at 10 µM | 3.2% of 360,000 active | HEK293 TREx D1 cells, calcium flux, dopamine EC80; stronger effect = lower value; in the data active = activity change below about -30%; also: % is scaled to controls: 0 for no effect and ±100 for the full control effect
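Kinetic fluorescence of a calcium dye serves as the read-out. D1-expressing Hek293 Trex cells, induced overnight at 30 C, are exposed to compound for 180 s before an EC80 dopamine addition, then read 180 s further.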
TRHR PAM: qHTS for Small Molecule Agonists and Allosteric Enhancers of Human TRH Receptor: Primary Screen for Enhancers; enhancement, % at 2 µM; Thyrotropin-releasing hormone receptor (Homo sapiens), P34981; TRHR cells, fluo-8 calcium fluorescence, EC20 TRH enhancement; 0.66% of 360,000 active; in the data active = enhancement above about 30%; also: 0% is about no effect
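Enhancer read-out: after compound pinning and an initial kinetic agonist-mode read, an EC20 of TRH (10 nM final) was injected and fluo-8 calcium signal (Ex 480/Em 530) followed at 1 s/cycle for 100 cycles in TRHR-expressing cells.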
D1 potentiator: Potentiators of Human D1 Dopamine Receptor: qHTS; potentiation, % at 10 µM; HEK293 TREx D1 cells, calcium flux, dopamine EC20 potentiation; 0.036% of 360,000 active; AID 504651, 2011; in the data active = potentiation above about 30%; also: 0% is about no effect
The depositor's hits bear a star; · = not tested or not shown; ! = not active in a repeat. Rule as the data show it, unless noted: active = activation above about 30%; inactive = the rest.

SMILES	D1 agonist	TRHR agonist	D1 antagonist	TRHR PAM	D1 potentiator
COc1ccc(-c2[nH]n(-c3ccc([N+](=O)[O-])cc3)c(=O)c2C=NCc2ccncc2)cc1	5.5	-1.7	-31.4*	5.5	-8.1
O=C(COc1ccc2ccc(=O)oc2c1)Nc1ccc(CCO)cc1	2.5	0.0	-49.4*	-3.3	-3.0
COc1ccc(CCNC(=O)CN(c2ccccc2OC)S(=O)(=O)c2ccc(C)cc2)cc1	37.1*!	0.2	-36.0*!	-5.1	5.4
O=C(Cc1ccccc1)Nc1nc(-c2cccs2)cs1	3.5	1.3	-31.2*	19.6	-8.3
O=C1CCCC2=C1C(c1ccncc1)Nc1ccccc1N2 (stereo unspecified)	0.4	0.2	5.7	-3.2	-6.0
CN(C)c1ccc(/C=C(/C#N)C(=O)NCc2ccccc2)o1	101.6*	42.7*	-3.3	-2.4	-3.8
NS(=O)(=O)c1ccc(CCNC(=O)C2CCN(S(=O)(=O)c3c(Cl)cccc3Cl)CC2)cc1	0.9	-0.3	-1.9	36.5*	-5.1
CC1(C)CSC(=NCc2ccccc2)N1C(=O)c1cccc([N+](=O)[O-])c1	84.8*	55.8*	-37.8*	-28.6	-5.2
COc1ccccc1NC(=O)Cn1c(=O)n(CCC(=O)NCC2CCCO2)c(=O)c2cc(OC)c(OC)cc21 (stereo unspecified)	0.7	-0.6	-0.4	-2.0	1.2
CC(=O)Nc1ccc(S(=O)(=O)N2CCN=C2SCc2cccc(C)c2)cc1	8.4	0.8	-21.6	-1.7	-10.9
CN1C(=O)C2(c3ccccc31)c1c(oc3ccccc3c1=O)C(=O)N2CCO (stereo unspecified)	5.3	-0.5	-16.5	-0.3	-9.4
CCCCNC(=S)Nc1ccc(Cl)cc1	9.7	0.2	-32.9*	-2.1	3.5
O=C(CSc1nc2ccccc2[nH]1)Nc1ccc(F)c(F)c1	3.7	0.3	-14.6	-6.7	-8.8
COc1ccc(CC(=O)N/N=C(\C)c2cccnc2)cc1	2.2	0.2	4.7	0.2	-1.8
COc1ccc(-n2nc3c(c2NC(=O)C(=O)N2CCN(C)CC2)CSC3)cc1	-1.1	0.2	·	43.2*	-2.1
Nc1nc(CN2CCN(c3ccccc3F)CC2)nc(Nc2ccccc2)n1	0.8	-0.3	-3.5	0.4	0.8
COc1ccc(-c2ccc(=O)n(CC(=O)Nc3ccc(OC)c(OC)c3)n2)cc1	4.6	0.0	-40.2*	-0.8	-1.4
COc1ccc(F)cc1C(=O)C1CCCN(C(=O)c2ocnc2C)C1 (stereo unspecified)	1.2	-1.0	-31.9*	2.1	-1.4
COc1cc(OC)cc(C(=O)NC2CCN(CCCOc3ccccc3)CC2)c1	7.1	-0.2	-36.8*	-3.3	-20.0
C=CCn1c(SCC(=O)Nc2cc(C)on2)nc2sc(CC)cc2c1=O	-3.4	-0.6	-41.9*	-2.8	-2.9
CCCN1CCC(NCc2cn(C)nc2-c2ccc(Oc3ccccc3)cc2)CC1	30.3*	2.3	-10.1	5.1	-1.4
O=C(Nc1ccc2c(c1)OCCO2)c1ccc(NC(=O)C2CCCO2)cc1 (stereo unspecified)	0.7	0.5	-49.3*	-4.9	-6.2
C#CCNC(=O)C1=C[C@H](C2CCCCC2)C[C@H](OCc2ccc(CO)cc2)O1	8.6	-0.6	-35.3*	-2.3	-4.2
Cc1ccc(/C=N/NC(=O)Cc2ccc(O)cc2)s1	2.5	-0.1	-32.7*	1.4	3.7
COc1ccc2cc3c(N)c(C(=O)NCc4ccco4)sc3nc2c1	4.3	1.2	-4.7	50.7*	5.2
SMILES	D1 agonist	TRHR agonist	D1 antagonist	TRHR PAM	D1 potentiator
COc1ccc(-c2oc3cc(O)c(OC)c(O)c3c(=O)c2OC)cc1	-1.0	-0.9	-30.2*	5.6	-7.5
CN(Cc1cc2ccccc2[nH]c1=O)C(=O)COc1ccccc1	1.3	-0.1	1.6	0.5	-2.5
CCOC(=O)/C(C#N)=C\c1cc(C)n(-c2ccccc2)c1C	3.1	-1.1	-26.8	5.0	0.4
CCN1C(=O)C(Cc2nc3ccccc3c(=O)n2-c2ccc(OC)cc2)c2ccccc21 (stereo unspecified)	-0.6	1.3	7.7	-2.1	-1.6
Clc1ccc(CSc2ncnc3nc[nH]c23)cc1	7.3	0.4	-11.1	17.3	-14.6
Cc1nc(Nc2ccc(S(N)(=O)=O)cc2)sc1C(=O)Nc1ccccc1	0.5	0.3	-54.8*	7.3	-12.7
CCn1cc2nc(SCc3cccc(C(F)(F)F)c3)n(Cc3ccc(C)cc3)c(=O)c2n1	4.3	0.9	-6.1	-1.7	3.8
O=C(NCc1ccccc1F)C1CCN(c2nnc(-n3cccc3)s2)CC1	-0.1	-0.9	6.8	-9.0	-4.7
Cc1ccc(NC(=O)CSc2nnc(-c3ccc([N+](=O)[O-])cc3)o2)c(C)c1	50.6*	-0.4	-3.8	1.8	-0.1
O=C(OCc1ccccc1)C1CCCN1C(=O)c1cccs1 (stereo unspecified)	-0.1	-0.9	-14.6	38.5*	-4.3
COc1ccc(C(=O)CSc2nnc(-c3cc(C)on3)o2)cc1	3.1	-0.2	-10.6	-1.8	-1.2
Nc1ccc(OCCCc2c(N)nc(N)nc2N)cc1	0.8	0.5	-5.0	8.7	-9.7
CCOC(=O)C1(Cc2cccc(OC)c2)CCN(Cc2ccc3c(c2)OCCO3)CC1	15.4	0.2	-18.7	-2.1	-1.2
COc1ccc(C2Nc3ccccc3NC3=C2C(=O)CC(C)(C)C3)c(OC)c1OC (stereo unspecified)	-0.8	0.0	1.2	-5.0	-2.0
O=C(NCC1CCN(Cc2cccc(Cl)c2)CC1)Nc1ccc(F)c(Cl)c1	21.5	2.2	-5.6	-1.2	-4.0
COc1ccc(-c2noc(CCC(=O)NCCCN3CCN(c4ccccc4F)CC3)n2)cc1	31.5*	-0.2	-56.4*	-1.8	-16.9
COc1ccc(C)cc1NC(=O)C(OC(=O)CNC(=O)c1ccccc1)c1ccccc1 (stereo unspecified)	3.6	-0.9	18.3	-1.2	-6.1
CN(C)C(CNC(=O)c1cccc(S(=O)(=O)Nc2ccccc2Cl)c1)c1ccco1 (stereo unspecified)	2.1	-0.2	-9.8	7.1	4.3
CCN(CC(=O)Nc1ccc(Br)cc1F)CC(=O)NC1CCS(=O)(=O)C1 (stereo unspecified)	1.7	0.3	1.9	3.9	6.4
O=S(=O)(c1ccc(F)c(F)c1F)N1CCN(C(=S)NC2CC3CCC2C3)CC1 (stereo unspecified)	3.5	0.8	-30.5*	13.0	-8.9
Cc1ccc(NC(=O)Cn2cc(C(=O)c3ccco3)c3ccccc32)cc1C	2.8	0.3	-0.6	-3.3	2.8
COC(=O)c1ccccc1-c1c2ccc(=N)cc-2oc2cc(N)ccc12	507.0*	197.8*	-56.1*	-17.5	-4.9
CCOC(=O)C1(CC2CC2)CCN(S(=O)(=O)/C=C/c2ccccc2)CC1	8.7	0.3	-80.0*	-2.6	-11.3
Cc1ccc(OCc2cc(C(=O)NC(C)Cc3cnccn3)no2)cc1C (stereo unspecified)	3.3	-0.3	-39.7*	0.3	4.7
